This is part of a sample that, as a whole, favours compounds with a hit. Of some 83,000 tested, about 20% had one in any assay.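 Plates (96-well) were seeded with cells, treated with compound at one concentration, and incubated for 48 hours before percent growth was determined.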 The source made the active and inactive calls. The calls were made as follows: active = growth percent below 10; inactive = the rest.
Tests used:
Assay in all cases: NCI-60 one-dose screen, 48 h (100 = growth as untreated, 0 = no growth, -100 = all killed)
Settings in all cases: 10 µM unless noted
SR leukemia = system: SR leukemia
RPMI-8226 leukemia = system: RPMI-8226 leukemia
OVCAR-8 ovarian = system: OVCAR-8 ovarian
OVCAR-5 ovarian = system: OVCAR-5 ovarian
OVCAR-4 ovarian = system: OVCAR-4 ovarian
SK-OV-3 ovarian = system: SK-OV-3 ovarian
IGROV1 ovarian = system: IGROV1 ovarian
OVCAR-3 ovarian = system: OVCAR-3 ovarian
HS 578T breast = system: HS 578T breast
NCI/ADR-RES ovarian = system: NCI/ADR-RES ovarian

Measured: growth

NC(N)=Nc1ccc(Oc2cccc(NC(N)=Nc3ccc(I)cc3F)c2)cc1
inactive: SR leukemia 48.1% | RPMI-8226 leukemia 62.3% | OVCAR-8 ovarian 90.5% | OVCAR-5 ovarian 65.5% | OVCAR-4 ovarian 81.3% | SK-OV-3 ovarian 70.1% | IGROV1 ovarian 32.9% | OVCAR-3 ovarian 75.7% | HS 578T breast 61.1% | NCI/ADR-RES ovarian 100%

NC(=O)c1cccc(C#CCNC[C@H]2C[C@@H](n3ccc4c(Cl)ncnc43)[C@H](O)[C@@H]2O)c1
inactive: SR leukemia 112% | RPMI-8226 leukemia 110% | OVCAR-8 ovarian 101% | OVCAR-5 ovarian 98.4% | OVCAR-4 ovarian 111% | SK-OV-3 ovarian 105% | IGROV1 ovarian 101% | OVCAR-3 ovarian 113% | HS 578T breast 101% | NCI/ADR-RES ovarian 106%

COc1ccccc1-n1cc(C#N)c(N)c1C(=O)c1ccc(C)cc1
inactive: SR leukemia 49.4% | RPMI-8226 leukemia 99.7% | OVCAR-8 ovarian 95% | OVCAR-5 ovarian 103% | OVCAR-4 ovarian 103% | SK-OV-3 ovarian 93.5% | IGROV1 ovarian 84.6% | OVCAR-3 ovarian 94.6% | HS 578T breast 85.6% | NCI/ADR-RES ovarian 60.2%

CCCCCc1ccc(S(=O)(=O)Nc2cccc(-c3csc(NC(=O)CNCCN(C)C)n3)c2)cc1
inactive: SR leukemia 22.2% | RPMI-8226 leukemia 30.3% | OVCAR-8 ovarian 95.7% | OVCAR-5 ovarian 110% | OVCAR-4 ovarian 70% | SK-OV-3 ovarian 109% | IGROV1 ovarian 87.9% | OVCAR-3 ovarian 87.7% | HS 578T breast 90.9% | NCI/ADR-RES ovarian 73.1%

Cn1cc(-c2nc(N)nnc2-c2c[nH]c3ccccc23)c2cc(Br)ccc21
inactive: SR leukemia 26.7% | RPMI-8226 leukemia 12.9% | OVCAR-8 ovarian 33% | OVCAR-5 ovarian 55.1% | OVCAR-4 ovarian 74.1% | SK-OV-3 ovarian 29.7% | IGROV1 ovarian 30.5% | OVCAR-3 ovarian 16.9% | NCI/ADR-RES ovarian 20.2%
active: HS 578T breast 2.13%

CCCSc1nc(Nc2ccc(/C(C)=N\NC(N)=S)cc2)c(C#N)c(-c2ccccc2)n1
inactive: SR leukemia 57.1% | RPMI-8226 leukemia 67.5% | OVCAR-8 ovarian 56% | OVCAR-5 ovarian 85.5% | OVCAR-4 ovarian 58.7% | SK-OV-3 ovarian 125% | IGROV1 ovarian 86.9% | OVCAR-3 ovarian 31.4% | HS 578T breast 62.5% | NCI/ADR-RES ovarian 53.5%

N#Cc1c(-c2cccs2)cc(-c2cnccn2)nc1SCC(=O)c1ccc(F)cc1
inactive: SR leukemia 81.3% | RPMI-8226 leukemia 97.7% | OVCAR-8 ovarian 99.5% | OVCAR-5 ovarian 88% | OVCAR-4 ovarian 76% | SK-OV-3 ovarian 104% | IGROV1 ovarian 78.1% | OVCAR-3 ovarian 118% | HS 578T breast 94.2% | NCI/ADR-RES ovarian 96.4%

COc1cc(/C=C/C(=O)c2ccc(NC(=O)CSc3nnc(-c4ccc(-c5nc6ccc(Cl)cc6[nH]5)cc4)o3)cc2)cc(OC)c1OC
inactive: SR leukemia 48.4% | RPMI-8226 leukemia 108% | OVCAR-8 ovarian 98% | OVCAR-5 ovarian 91.3% | OVCAR-4 ovarian 102% | SK-OV-3 ovarian 99% | IGROV1 ovarian 88.3% | OVCAR-3 ovarian 84.1% | HS 578T breast 90.9% | NCI/ADR-RES ovarian 84.3%

O=C(NNc1nc2cc(F)cc(F)c2n2cccc12)c1cnccn1
inactive: RPMI-8226 leukemia 18.3% | OVCAR-8 ovarian 12.7% | OVCAR-5 ovarian 33.1% | OVCAR-4 ovarian 16.2% | IGROV1 ovarian 15% | OVCAR-3 ovarian 30.2% | HS 578T breast 64.4%
active: SR leukemia 8.81% | SK-OV-3 ovarian 4.18% | NCI/ADR-RES ovarian 3.06%

COc1cc(-c2nn(C(C)(C)C)cc2-c2ccnc(NCCCNS(=O)(=O)c3ccccc3)n2)ccc1Cl
inactive: SR leukemia 56% | RPMI-8226 leukemia 56.3% | OVCAR-8 ovarian 84.9% | OVCAR-5 ovarian 84.3% | OVCAR-4 ovarian 57.6% | SK-OV-3 ovarian 103% | IGROV1 ovarian 55.2% | OVCAR-3 ovarian 93.1% | HS 578T breast 68.3% | NCI/ADR-RES ovarian 71%

C[C@@H](Nc1ncnc2ccc(-c3cnc(Cl)c(NS(C)(=O)=O)c3)cc12)c1ccccc1
active: IGROV1 ovarian 3.14%
inactive: SR leukemia 47.6% | RPMI-8226 leukemia 23.9% | OVCAR-8 ovarian 75.9% | OVCAR-5 ovarian 38.4% | OVCAR-4 ovarian 58.3% | SK-OV-3 ovarian 55.6% | OVCAR-3 ovarian 44.6% | HS 578T breast 27.1% | NCI/ADR-RES ovarian 85%

C=CCn1c(SCC(=O)Nc2ccc(C(=O)/C=C/c3ccc(Cl)cc3)cc2)nnc1-c1c[nH]c2ccccc12
inactive: SR leukemia 71.1% | OVCAR-8 ovarian 76.1% | OVCAR-5 ovarian 97.3% | OVCAR-4 ovarian 66.9% | SK-OV-3 ovarian 86.7% | IGROV1 ovarian 58.1% | OVCAR-3 ovarian 84% | HS 578T breast 91.5% | NCI/ADR-RES ovarian 97.7%
active: RPMI-8226 leukemia 2.66%

C#CC(=O)N(c1ccc(OC)cc1OC)C(C(=O)NCC(=O)OCC)c1cccs1 (stereo not given)
inactive: OVCAR-8 ovarian 46.6% | OVCAR-4 ovarian 116% | SK-OV-3 ovarian 89.5% | HS 578T breast 20.9% | NCI/ADR-RES ovarian 87.5%
active: SR leukemia -25% | RPMI-8226 leukemia -55.3% | OVCAR-5 ovarian 2.13% | IGROV1 ovarian -58.1% | OVCAR-3 ovarian -58.9%

Cc1cc(S(=O)(=O)N(C)C)cc(NCC(=O)NC(=O)NCC(C)C)c1C
inactive: SR leukemia 91% | RPMI-8226 leukemia 97.4% | OVCAR-8 ovarian 104% | OVCAR-5 ovarian 87.8% | OVCAR-4 ovarian 76.4% | SK-OV-3 ovarian 112% | IGROV1 ovarian 77.2% | OVCAR-3 ovarian 112% | HS 578T breast 103% | NCI/ADR-RES ovarian 114%

COc1ccccc1-n1cc(C#N)c(N)c1C(=O)c1ccc(Cl)cc1
inactive: SR leukemia 23.5% | RPMI-8226 leukemia 88.3% | OVCAR-8 ovarian 96.7% | OVCAR-5 ovarian 109% | OVCAR-4 ovarian 98.2% | SK-OV-3 ovarian 101% | IGROV1 ovarian 78% | OVCAR-3 ovarian 63.7% | HS 578T breast 74.6% | NCI/ADR-RES ovarian 41.1%

COc1ccc(-c2nn(-c3ccc(S(C)(=O)=O)cc3)cc2/C=N/O)cc1
inactive: SR leukemia 107% | RPMI-8226 leukemia 102% | OVCAR-8 ovarian 101% | OVCAR-5 ovarian 101% | OVCAR-4 ovarian 113% | SK-OV-3 ovarian 108% | IGROV1 ovarian 106% | OVCAR-3 ovarian 122% | HS 578T breast 108% | NCI/ADR-RES ovarian 107%

NS(=O)(=O)c1ccc(Nc2nc(N/N=C/c3ccccn3)nc(Nc3ccccc3)n2)cc1
inactive: SR leukemia 12.5% | RPMI-8226 leukemia 36.6% | NCI/ADR-RES ovarian 49%
active: OVCAR-8 ovarian 3.72% | OVCAR-5 ovarian 9.36% | OVCAR-4 ovarian -20.3% | SK-OV-3 ovarian -31.4% | IGROV1 ovarian -30.3% | OVCAR-3 ovarian -15.8% | HS 578T breast -18.8%

Cn1ccnc1C(=O)/C=C/c1ccc(NC(=O)c2ccc(F)cc2)cc1
active: SR leukemia 8.3%
inactive: RPMI-8226 leukemia 10.6% | OVCAR-8 ovarian 65% | OVCAR-5 ovarian 41.2% | OVCAR-4 ovarian 37.1% | SK-OV-3 ovarian 67.2% | IGROV1 ovarian 34.7% | OVCAR-3 ovarian 17.9% | HS 578T breast 54.4% | NCI/ADR-RES ovarian 27.5%

CC(=O)N1C(=S)NC(=O)C1CC(C)C (stereo not given)
inactive: SR leukemia 101% | RPMI-8226 leukemia 99% | OVCAR-8 ovarian 103% | OVCAR-5 ovarian 100% | OVCAR-4 ovarian 99.5% | SK-OV-3 ovarian 101% | IGROV1 ovarian 104% | OVCAR-3 ovarian 118% | HS 578T breast 110% | NCI/ADR-RES ovarian 105%

CC(C)C[C@@H]1N[C@@]2(C(=O)Nc3ccccc32)[C@@H](c2ccc(F)cc2)[C@@H]1C(=O)c1ccc(O)cc1
inactive: SR leukemia 73.5% | RPMI-8226 leukemia 91.2% | OVCAR-8 ovarian 97.1% | OVCAR-5 ovarian 95.6% | OVCAR-4 ovarian 89.6% | SK-OV-3 ovarian 108% | IGROV1 ovarian 53.4% | OVCAR-3 ovarian 96.9% | HS 578T breast 84.5% | NCI/ADR-RES ovarian 94.1%

Nc1ncc(-c2ccc3ncnc(Nc4cccc(Cl)c4F)c3c2)cn1
active: SK-OV-3 ovarian 0%
inactive: SR leukemia 66.3% | RPMI-8226 leukemia 47.6% | OVCAR-8 ovarian 64.3% | OVCAR-5 ovarian 47.8% | OVCAR-4 ovarian 69.5% | IGROV1 ovarian 11.4% | OVCAR-3 ovarian 57.2% | HS 578T breast 35% | NCI/ADR-RES ovarian 59.3%

CCO/C=N/C1=C(C#N)C(c2ccc(F)cc2)c2sc3c(CC)cccc3c2O1 (stereo not given)
active: SR leukemia 6.82% | RPMI-8226 leukemia 4.25% | OVCAR-3 ovarian -17.4% | NCI/ADR-RES ovarian 9.33%
inactive: OVCAR-8 ovarian 27.2% | OVCAR-5 ovarian 29.2% | OVCAR-4 ovarian 60.4% | SK-OV-3 ovarian 64.4% | IGROV1 ovarian 23.5% | HS 578T breast 32.5%

CN(C)CCNC(=O)c1ccc(-c2nc3ccc4[nH]ncc4c3c3c2CCC3)cc1
inactive: OVCAR-5 ovarian 21.4% | OVCAR-4 ovarian 10.2% | NCI/ADR-RES ovarian 81.3%
active: SR leukemia -1.05% | RPMI-8226 leukemia -15.7% | OVCAR-8 ovarian 9.58% | SK-OV-3 ovarian 0.409% | IGROV1 ovarian 1.06% | OVCAR-3 ovarian 2.15% | HS 578T breast -25%

COc1cc(C2N=C(NNc3ccccc3)NC(C)=C2C(C)=O)ccc1O (stereo not given)
inactive: SR leukemia 57.7% | RPMI-8226 leukemia 110% | OVCAR-8 ovarian 94.2% | OVCAR-5 ovarian 92.7% | OVCAR-4 ovarian 93% | SK-OV-3 ovarian 90.1% | IGROV1 ovarian 69.9% | OVCAR-3 ovarian 122% | HS 578T breast 108% | NCI/ADR-RES ovarian 87.8%

Cc1cc(C(NC(=O)CCCCCNc2cccc3c2C(=O)N(C2CCC(=O)NC2=O)C3=O)c2ccc3c(c2)OC(F)(F)O3)c(O)c2ncccc12 (stereo not given)
inactive: SR leukemia 26.2% | RPMI-8226 leukemia 34.7% | OVCAR-8 ovarian 38.6% | OVCAR-5 ovarian 73.2% | OVCAR-4 ovarian 73.1% | SK-OV-3 ovarian 109% | IGROV1 ovarian 37.5% | OVCAR-3 ovarian 38.3% | HS 578T breast 37.7% | NCI/ADR-RES ovarian 104%

CC(C)(O)c1cncc(-c2ccc3ncnc(NCc4ccccc4)c3c2)c1
inactive: SR leukemia 92.2% | RPMI-8226 leukemia 84.6% | OVCAR-8 ovarian 102% | OVCAR-5 ovarian 62.5% | OVCAR-4 ovarian 77.3% | SK-OV-3 ovarian 110% | IGROV1 ovarian 34.2% | OVCAR-3 ovarian 83.8% | HS 578T breast 73.2% | NCI/ADR-RES ovarian 103%

Reference: PubChem BioAssay (NCI)
